According to PubChem BioAssay (EPA / NIEHS):
Values joined by “and” are separate entries in the source; they are usually repeats but may differ in a detail not shown here. Equal values may be shown once. Results filed as inconclusive are left out. Where a structure was tested more than once in an assay, its records may differ in their call. Active and inactive are the calls of the source. Rule for the calls, unless noted: active = hit-call score of the fitted dose curve at least 0.9, where 1 is the maximum; inconclusive = response in the unintended direction; inactive = score below 0.9.

Columns and labels:
[1] = ATG_XTT_Cytotoxicity: Cytotoxicity Assessment in the Attagene TRANS-FACTORIAL HepG2 Assay (AID 2283584);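 for AC50: XTT signal for cell number as viability in transfected HepG2 cells; cells exposed to compound for 24 h before reading; active means loss of viability signal versus DMSO baseline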
In short: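 HepG2 cells transiently transfected with GAL4-UAS multiple reporter units, dosed 24 h; cytotoxicity read by XTT as loss of signal versus DMSO baseline.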

[2] = read-out: Signal transducer and activator of transcription 3 (Homo sapiens) (UniProt P40763); assay: LTEA_HepaRG_STAT3: Life Technologies and Expression Analysis (LTEA) Assay for Signal transducer and activator of transcription (STAT3) using HepaRG (AID 2283529; active = hit-call score of the fitted dose curve at least 0.9, where 1 is the maximum; inactive = score below 0.9); conditions: mRNA level, 48 h; actives raise or lower the signal
In short: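 Differentiated human HepaRG cells in serum-free induction medium were exposed in duplicate for 48 h to eight half-log concentrations up to 100 uM in 0.5% DMSO. STAT3 mRNA was quantified by TaqMan qRT-PCR, normalized to ACTB, GAPDH and POLR2A, and fitted bidirectionally against DMSO.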

[3] = read-out: solute carrier (SLCO1B1), SLCO1B1 (gene 10599); assay: LTEA_HepaRG_SLCO1B1: Life Technologies and Expression Analysis (LTEA) Assay for solute carrier (SLCO1B1) using HepaRG (AID 2283530; active = hit-call score of the fitted dose curve at least 0.9, where 1 is the maximum; inactive = score below 0.9); conditions: mRNA level, 48 h; actives raise or lower the signal
In short: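 Differentiated human HepaRG cells were exposed for 48 h in serum-free induction medium to eight half-log concentrations, top 100 uM, in 0.5% DMSO. SLCO1B1 mRNA was measured by qRT-PCR, normalized to ACTB, GAPDH and POLR2A, and fitted bidirectionally against DMSO.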

[4] = read-out: sulfotransferase 2A1 (SULT2A1), SULT2A1 (gene 6822); assay: LTEA_HepaRG_SULT2A1: Life Technologies and Expression Analysis (LTEA) Assay for sulfotransferase 2A1 (SULT2A1) using HepaRG (AID 2283531; active = hit-call score of the fitted dose curve at least 0.9, where 1 is the maximum; inactive = score below 0.9); conditions: mRNA level, 48 h; actives raise or lower the signal
In short: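 HepaRG human liver cells, 48 h exposure in serum-free induction medium to 8 half-log concentrations topping at 100 µM (0.5% DMSO), duplicate wells. SULT2A1 mRNA measured by TaqMan qRT-PCR, normalized to ACTB/GAPDH/POLR2A; bidirectional fit against DMSO.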

[5] = read-out: Transforming Growth Factor (TGFA), TGFA (gene 7039); assay: LTEA_HepaRG_TGFA: Life Technologies and Expression Analysis (LTEA) Assay for Transforming Growth Factor (TGFA) using HepaRG (AID 2283532; active = hit-call score of the fitted dose curve at least 0.9, where 1 is the maximum; inactive = score below 0.9); conditions: mRNA level, 48 h; actives raise or lower the signal
In short: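 Differentiated human HepaRG cells, plated 48 h then switched to serum-free induction medium, were exposed in duplicate for 48 h to 8-point half-log series from 100 uM in 0.5% DMSO. TGFA mRNA measured by qRT-PCR, normalized to ACTB/GAPDH/POLR2A, bidirectional fit versus DMSO.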

[6] = read-out: Transforming Growth Factor (TGFB1), TGFB1 (gene 7040); assay: LTEA_HepaRG_TGFB1: Life Technologies and Expression Analysis (LTEA) Assay for Transforming Growth Factor (TGFB1) Transporter using HepaRG (AID 2283533; active = hit-call score of the fitted dose curve at least 0.9, where 1 is the maximum; inactive = score below 0.9); conditions: mRNA level, 48 h; actives raise or lower the signal
In short: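 Differentiated HepaRG cells exposed 48 hr in serum-free induction medium to eight half-log concentrations up to 100 uM (0.5% DMSO), duplicate; TGFB1 mRNA by TaqMan qRT-PCR normalised to ACTB, GAPDH, POLR2A; bidirectional fit against DMSO.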

TIMP1, TIMP1 (gene 7076) = assay: LTEA_HepaRG_TIMP1: Life Technologies and Expression Analysis (LTEA) Assay for TIMP1 using HepaRG (AID 2283534; active = hit-call score of the fitted dose curve at least 0.9, where 1 is the maximum; inactive = score below 0.9); conditions: mRNA level, 48 h; actives raise or lower the signal
In short: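 Differentiated HepaRG cells exposed 48 h in serum-free induction medium, duplicates, eight half-log concentrations from 100 uM in 0.5% DMSO. TIMP1 mRNA by qRT-PCR normalized to ACTB, GAPDH, POLR2A; bidirectional fitting against DMSO.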

[7] = read-out: Tumor necrosis factor receptor 1 (TNFRSF1A), TNFRSF1A (gene 7132); assay: LTEA_HepaRG_TNFRSF1A: Life Technologies and Expression Analysis (LTEA) Assay for Tumor necrosis factor receptor 1 (TNFRSF1A) using HepaRG (AID 2283535; active = hit-call score of the fitted dose curve at least 0.9, where 1 is the maximum; inactive = score below 0.9); conditions: mRNA level, 48 h; actives raise or lower the signal
In short: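 Differentiated HepaRG cells in serum-free induction medium, exposed 48 h in duplicate to 8 half-log concentrations up to 100 uM in 0.5% DMSO. TNFRSF1A mRNA by Fluidigm TaqMan qRT-PCR, normalized to ACTB, GAPDH, POLR2A; bidirectional fit.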

[8] = read-out: Thyroid Hormone Responsive (THRSP), THRSP (gene 7069); assay: LTEA_HepaRG_THRSP: Life Technologies and Expression Analysis (LTEA) Assay for Thyroid Hormone Responsive (THRSP) using HepaRG (AID 2283536; active = hit-call score of the fitted dose curve at least 0.9, where 1 is the maximum; inactive = score below 0.9); conditions: mRNA level, 48 h; actives raise or lower the signal
In short: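 Differentiated human HepaRG cells were exposed in duplicate for 48 h in serum-free induction medium to eight concentrations (top 100 uM, half-log steps, 0.5% DMSO). Expression was quantified by TaqMan qRT-PCR, normalized to ACTB, GAPDH and POLR2A, with bidirectional fitting against DMSO.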

[9] = read-out: Cellular tumor antigen p53 (Homo sapiens) (UniProt P04637); assay: LTEA_HepaRG_TP53: Life Technologies and Expression Analysis (LTEA) Assay for Tumor Protein P53 (TP53) using HepaRG (AID 2283537; active = hit-call score of the fitted dose curve at least 0.9, where 1 is the maximum; inactive = score below 0.9); conditions: mRNA level, 48 h; actives raise or lower the signal
In short: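 TP53 transcript measured by qRT-PCR, normalized to three housekeeping genes, after 48 h treatment of human HepaRG cultures with chemicals from 100 uM downward in half-log steps (0.5% DMSO vehicle, serum-free induction medium). Up- or down-regulation fitted against DMSO.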

[10] = read-out: UDP glucuronosyltransferase (UGT1A1), UGT1A1 (gene 54658); assay: LTEA_HepaRG_UGT1A1: Life Technologies and Expression Analysis (LTEA) Assay for UDP glucuronosyltransferase (UGT1A1) using HepaRG (AID 2283538; active = hit-call score of the fitted dose curve at least 0.9, where 1 is the maximum; inactive = score below 0.9); conditions: mRNA level, 48 h; actives raise or lower the signal
In short: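 HepaRG cells, 0.5% DMSO vehicle, 48 h exposure in serum-free induction medium to 8-point half-log series topping at 100 uM, in duplicate. UGT1A1 mRNA by Fluidigm qRT-PCR, normalized to ACTB/GAPDH/POLR2A; bidirectional fit versus DMSO.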

[11] = read-out: UDP glucuronosyltransferase (UGT1A6), UGT1A6 (gene 54578); assay: LTEA_HepaRG_UGT1A6: Life Technologies and Expression Analysis (LTEA) Assay for UDP glucuronosyltransferase (UGT1A6) using HepaRG (AID 2283539; active = hit-call score of the fitted dose curve at least 0.9, where 1 is the maximum; inactive = score below 0.9); conditions: mRNA level, 48 h; actives raise or lower the signal
In short: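 Differentiated HepaRG cells, ~100,000/well, were exposed for 48 h in serum-free induction medium with 0.5% DMSO to 8-point half-log series topping at 100 uM, in duplicate. mRNA measured by Fluidigm TaqMan qRT-PCR, normalized to ACTB, GAPDH and POLR2A.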

[12] = read-out: X-box binding protein 1 (XBP1), XBP1 (gene 7494); assay: LTEA_HepaRG_XBP1: Life Technologies and Expression Analysis (LTEA) Assay for X-box binding protein 1 (XBP1) using HepaRG (AID 2283540; active = hit-call score of the fitted dose curve at least 0.9, where 1 is the maximum; inactive = score below 0.9); conditions: mRNA level, 48 h; actives raise or lower the signal
In short: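 Differentiated human HepaRG cells in serum-free induction medium exposed 48 h in duplicate to eight half-log concentrations up to 100 uM in 0.5% DMSO. XBP1 mRNA measured by Fluidigm TaqMan qRT-PCR, normalized to ACTB, GAPDH, POLR2A; bidirectional fitting against DMSO.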

[13] = LTEA_HepaRG_LDH_cytotoxicity: Cytotoxicity Assessment in the Life Technologies and Expression Analysis (LTEA) Assay (AID 2283563);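 note: LDH activity released into spent culture medium as a marker of cell death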
In short: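 Differentiated HepaRG cells in serum-free induction medium, exposed 48 h in duplicate to 8 half-log concentrations up to 100 uM in 0.5% DMSO. Cytotoxicity from LDH measured in spent medium, fit relative to DMSO.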

[14] = TOX21_p53_BLA_p2_viability: Viability Assessment in the Tox21 HCT-116 p53 Agonism Beta-lactamase Assay, Phase 2 (AID 2283591);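 note: compound exposure lasted 16 h at 37 °C; actives lower the ATP signal meaning cytotoxicity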
In short: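 HCT-116 p53-bla cells (4000/well) rested 5 h at 37C, then received compounds in DMSO (217-fold dilution) for 16 h at 37C, 5% CO2. After the CCF4 read, CellTiter-Glo was added; ATP luminescence was read after 30 min at room temperature.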

[15] = target: Cellular tumor antigen p53 (Homo sapiens) (UniProt P04637); assay: TOX21_p53_BLA_p2_ratio: Tox21 HCT-116 p53 Agonism Beta-lactamase Assay, Ratio, Phase 2 (AID 2283592)
Sequence of Cellular tumor antigen p53 (Homo sapiens) (P04637 whole entry, looked up): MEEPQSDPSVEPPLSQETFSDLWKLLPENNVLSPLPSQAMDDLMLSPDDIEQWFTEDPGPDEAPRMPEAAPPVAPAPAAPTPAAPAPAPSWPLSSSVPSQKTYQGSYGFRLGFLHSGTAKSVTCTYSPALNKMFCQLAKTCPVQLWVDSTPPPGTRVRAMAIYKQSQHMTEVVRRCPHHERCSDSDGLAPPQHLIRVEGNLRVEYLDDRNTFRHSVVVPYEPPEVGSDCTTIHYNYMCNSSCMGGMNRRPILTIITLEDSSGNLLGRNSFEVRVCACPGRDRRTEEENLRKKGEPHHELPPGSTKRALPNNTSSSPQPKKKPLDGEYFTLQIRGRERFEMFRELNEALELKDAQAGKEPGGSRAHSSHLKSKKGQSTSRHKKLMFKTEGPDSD
In short: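 HCT-116 cells with p53-responsive beta-lactamase reporter, 4000 cells/well, preincubated 5 h, then compound in DMSO (217-fold dilution) for 16 h at 37C. CCF4-AM substrate 2 h at room temperature; 460/530 nm emission ratio fitted upward versus DMSO.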

[16] = TOX21_p53_BLA_p3_viability: Viability Assessment in the Tox21 HCT-116 p53 Agonism Beta-lactamase Assay, Phase 3 (AID 2283593);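 note: cells exposed to compound for 16 h before reading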
In short: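 HCT-116 cells (4000/well) rested 5 h at 37C, then got DMSO compounds by pin tool (217-fold dilution) for 16 h at 37C, 5% CO2. After the bla read, CellTiter-Glo was added and luminescence read at 30 min, room temperature.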

[17] = target: Cellular tumor antigen p53 (Homo sapiens) (UniProt P04637); assay: TOX21_p53_BLA_p3_ratio: Tox21 HCT-116 p53 Agonism Beta-lactamase Assay, Ratio, Phase 3 (AID 2283596)
In short: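 HCT116 p53-bla cells (4000/well) given compound in DMSO (217-fold dilution) after 5 h, incubated 16 h at 37C. CCF4-AM substrate 2 h at room temperature; 460/530 nm emission ratio, gain fitted against DMSO.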

[18] = TOX21_p53_BLA_p4_viability: Viability Assessment in the Tox21 HCT-116 p53 Agonism Beta-lactamase Assay, Phase 4 (AID 2283597);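 note: hits lower the luminescence signal meaning cytotoxicity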
In short: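 HCT-116 p53-bla cells, 4000/well, dosed after 5 h attachment and incubated 16 h at 37 °C, 5% CO2. Viability from CellTiter-Glo ATP luminescence after 30 min at room temperature, taken after the beta-lactamase read; loss of signal indicates cytotoxicity.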

[19] = target: Cellular tumor antigen p53 (Homo sapiens) (UniProt P04637); assay: TOX21_p53_BLA_p5_ratio: Tox21 HCT-116 p53 Agonism Beta-lactamase Assay, Ratio, Phase 5 (AID 2283599)
In short: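 HCT-116 cells carrying a p53-inducible beta-lactamase reporter were seeded at 4000 cells/well and dosed after 5 h with compound in DMSO (217-fold dilution). After 16 h at 37C, CCF4-AM substrate was added for 2 h, and the 460/530 nm emission ratio was scored as gain-of-signal versus DMSO.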

Sequence of Signal transducer and activator of transcription 3 (Homo sapiens) (P40763 whole entry, looked up): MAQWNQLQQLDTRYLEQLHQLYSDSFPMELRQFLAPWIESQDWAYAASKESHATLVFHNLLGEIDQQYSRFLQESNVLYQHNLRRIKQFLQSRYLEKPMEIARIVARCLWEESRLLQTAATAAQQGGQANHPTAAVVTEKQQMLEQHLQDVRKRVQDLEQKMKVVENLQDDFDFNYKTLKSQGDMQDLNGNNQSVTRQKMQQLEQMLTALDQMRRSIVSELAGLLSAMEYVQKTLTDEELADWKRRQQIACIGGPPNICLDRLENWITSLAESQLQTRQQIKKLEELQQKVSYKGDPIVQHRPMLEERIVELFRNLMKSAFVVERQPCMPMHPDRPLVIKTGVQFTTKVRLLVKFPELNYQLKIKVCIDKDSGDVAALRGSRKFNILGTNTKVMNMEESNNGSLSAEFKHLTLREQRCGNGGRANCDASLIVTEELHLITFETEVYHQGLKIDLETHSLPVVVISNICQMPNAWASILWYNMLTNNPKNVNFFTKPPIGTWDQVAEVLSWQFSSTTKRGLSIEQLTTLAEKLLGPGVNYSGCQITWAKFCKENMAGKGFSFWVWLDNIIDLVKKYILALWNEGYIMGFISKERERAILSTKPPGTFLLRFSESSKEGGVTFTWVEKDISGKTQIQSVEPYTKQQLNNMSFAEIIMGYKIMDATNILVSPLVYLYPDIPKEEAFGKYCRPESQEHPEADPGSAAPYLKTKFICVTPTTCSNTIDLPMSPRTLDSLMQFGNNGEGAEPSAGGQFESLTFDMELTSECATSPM

Q: Which outcome [1] does the source give for OCC=Cc1ccccc1 here?
A: The outcome was “inactive”.

Q: For C[N+](C)(C)CCO, which outcome [1] is on record?
A: Its outcome is “inactive”.

Q: For N#CCCNCCC#N, which outcome [1] is on record?
A: Its outcome is “inactive”.

Q: For CC(C)(C)c1cc(CCC(=O)OCCSCCOC(=O)CCc2cc(C(C)(C)C)c(O)c(C(C)(C)C)c2)cc(C(C)(C)C)c1O, which outcome [1] is on record?
A: The outcome was “inactive”.

Q: Which outcome [1] does the source give for O=c1cc[nH]cc1 here?
A: Its outcome is “inactive”.

Q: With CC(=O)c1ccc(C)cc1 as the compound, how does the outcome [1] read?
A: Its outcome is “inactive”.

Q: Which outcome [1] does the source give for Cc1cc(O)c(C)c(C)c1O here?
A: The outcome was “inactive”.

Q: For CC(O)CN (stereo not given), which outcome [1] is on record?
A: Its outcome is “inactive”.

Q: For O=C1CCCCCCCCCCCC(=O)OCCO1, which outcome [1] is on record?
A: The outcome was “inactive”.

Q: For O=C(c1ccc(OCCN2CCCCC2)cc1)c1c(-c2ccc(O)cc2)sc2cc(O)ccc12, which AC50 [2] is on record?
A: Its AC50 is 50 µM (active).

Q: What about the AC50 [3] of the same compound?
A: Its AC50 is 68.7 µM (active).

Q: And the AC50 [4]?
A: The AC50 was 50 µM (active).

Q: And the AC50 [5]?
A: The AC50 was 75.2 µM (active).

Q: And the outcome [6]?
A: The outcome was “inactive”.

Q: And the AC50 (TIMP1, TIMP1 (gene 7076))?
A: Its AC50 is 50 µM (active).

Q: What about the outcome [7] of the same compound?
A: Its outcome is “inactive”.

Q: What about the outcome [8] of the same compound?
A: Its outcome is “inactive”.

Q: And the outcome [9]?
A: Its outcome is “inactive”.

Q: What about the AC50 [10] of the same compound?
A: The AC50 was 50 µM (active).

Q: What about the AC50 [11] of the same compound?
A: Its AC50 is 50 µM (active).

Q: What about the AC50 [12] of the same compound?
A: Its AC50 is 50 µM (active).

Q: And the AC50 [13]?
A: Its AC50 is 77.4 µM (active).

Q: What about the AC50 [1] of the same compound?
A: Its AC50 is 28.3 µM (active) and 28.6 µM (active) and 34.3 µM (active).

Q: What about the outcome [1] of the same compound?
A: Its outcome is “inactive”.

Q: What about the AC50 [14] of the same compound?
A: Its AC50 is 84.9 µM (active) and 71.8 µM (active) and 42.8 µM (active).

Q: What about the AC50 [15] of the same compound?
A: Its AC50 is 68.6 µM (active) and 62.8 µM (active) and 36.4 µM (active).

Q: And the AC50 [16]?
A: Its AC50 is 69.8 µM (active) and 74.5 µM (active) and 35.6 µM (active).

Q: And the AC50 [17]?
A: Its AC50 is 74.5 µM (active) and 71.4 µM (active) and 26.1 µM (active).

Q: And the AC50 [18]?
A: The AC50 was 68.2 µM (active) and 68.5 µM (active) and 25.1 µM (active).

Q: And the AC50 [19]?
A: Its AC50 is 72.8 µM (active) and 81.5 µM (active) and 36.2 µM (active).
